In article PMC5540273 (PLoS ONE, 2017):

System: T1, RSK4(Kin.Dom.1-N-terminal)
T1 construct: gene RPS6KA6
Conditions: concentration: 1 μM, replicates: in singlicate; n = 1
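Also: KINOMEscan kinase panel screen.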

| SMILES | %Inh [%] |
| --- | --- |
| COc1cccc(C(=O)Nc2cccc(Oc3ccc4nc(NC(=O)C5CC5)cn4n3)c2)c1 | 0 |
| Cc1cccc(NC(=O)Nc2ccc(Oc3ncnc4ccn(C)c34)cc2)c1 | 0 |
| Cc1ccc(S(=O)(=O)Nc2ccc(Nc3nccc(Nc4cccc5[nH]ncc45)n3)cc2)cc1 [GSK581271] | 0 |
| O=C(Nc1ccccc1F)NC1CCN(c2ccnc(Nc3ccc(F)cc3)n2)CC1 [GSK1379800] | 0 |
| Nc1n[nH]c2cnc(-c3ccccc3)cc12 [SB-642124] | 19 |
| c1ccc(-c2n[nH]cc2Nc2ccnc3ccccc23)nc1 [GW694077] | 1 |

System: T2, RSK4(Kin.Dom.2-C-terminal)
T2 construct: gene RPS6KA6
Conditions: concentration: 1 μM, replicates: in singlicate; n = 1

| SMILES | %Inh [%] |
| --- | --- |
| CN(c1ccc(NC(=O)Nc2cc(C(F)(F)F)ccc2F)cc1)c1ccnc(Nc2ccc(S(N)(=O)=O)cc2)n1 [GW809893] | 0 |
| Nc1ncnc2c1nc(-c1ccccc1)n2-c1ccccc1 [SKF-97293] | 0 |
| CN1CCN(CCCNc2nccc(-c3c(-c4ccc(F)cc4)nn4cc(C(F)(F)F)ccc34)n2)CC1 [GW621581] | 80 |
| O=C(Nc1cccc(-c2nn3ccccc3c2-c2ccnc(Nc3cccc(C(F)(F)F)c3)n2)c1)c1c(F)cccc1F [GSK292658] | 0 |
| COc1cc(Nc2nccc(N3CCC(NC(=O)Nc4cccc(C(C)=O)c4)C3)n2)cc(OC)c1OC (stereo not shown) [GSK1379753] | 12 |
| Cl.Cl.NCC(C(=O)Nc1cc(Br)c(-c2ccnc3[nH]ccc23)s1)c1ccccc1 (stereo not shown) [GSK1269851] | 2 |
| COc1ccc(Nc2nccc(NCCNC(=O)c3cc4ccccc4s3)n2)cc1 [GSK1379896] | 0 |
| Cc1ccc(F)c(C(=O)Nc2cccc(-c3nn4ccccc4c3-c3ccnc(Nc4cccc(F)c4)n3)c2)c1F [GSK361061] | 13 |
| Cl.Cl.NCC(NC(=O)c1cc(-c2ccccc2)c(-c2ccnc3[nH]ccc23)s1)c1ccccc1 (stereo not shown) [GSK1321561] | 0 |
| Cc1cccc(Nc2nc(N[C@H]3CCNC3)ncc2C(N)=O)c1.Cl [GSK2197149] | 23 |
| COc1cccc(C2=C(Nc3ccc(Cl)c(C(=O)O)c3)C(=O)NC2=O)c1 [SB-390769] | 0 |
| O=C(Nc1cccc(-c2nn3ccccc3c2-c2ccnc(Nc3cccc(F)c3)n2)c1)c1c(F)ccc(F)c1Cl [GSK357952] | 0 |
| COc1cccc(NC(=O)NC2CCN(c3ccnc(Nc4cc(OC)c(OC)c(OC)c4)n3)C2)c1 (stereo not shown) [GSK1379763] | 0 |
| O=c1[nH]cc(-c2ccc(N3CCOCC3)cc2)c2sc(-c3cn[nH]c3)cc12 [GSK2276055] | 18 |
| CC(C)(C)c1ccc2nccc(Nc3cccc(O)c3)c2c1 [GW856795] | 27 |
| COc1ccc(Nc2nccc(N3CCC(NC(=O)Nc4cccc(OC)c4)C3)n2)cc1 (stereo not shown) [GSK1379742] | 24 |
| CCS(=O)(=O)c1ccc(OC)c(Nc2nccc(-c3c(-c4cccc(NC(=O)c5c(F)cccc5F)c4)nn4ncccc34)n2)c1 [GSK326180] | 0 |
| CC(C)c1nc(-c2cccc(NS(=O)(=O)c3c(F)cccc3F)c2F)c(-c2ccnc(Nc3ccc(N4CCOCC4)nc3)n2)s1 [GSK2008607] | 39 |
| Fc1ccc(-c2ncn(C3CCNCC3)c2-c2ccnc(Oc3ccc(-c4ccccc4)cc3)n2)cc1 [SB-245391] | 9 |

| SMILES | %Inh [%] |
| --- | --- |
| O=C(Nc1n[nH]c2cc(-c3ccoc3)ccc12)C1CC1 [SB-738481] | 1 |
| Nc1ncc(-c2cccnc2)c2scc(-c3ccc4c(c3)CCN4C(=O)Cc3ccccc3)c12 [GSK683281] | 26 |
| Nc1ncc(-c2ccc3nccc(-c4ccncc4)c3c2)cc1S(=O)(=O)N1CCOCC1 [GSK1627798] | 22 |
| C[C@@H]1CC[C@@H](C(=O)Nc2ccccc2)CN1c1cc(-c2ccc3c(N)n[nH]c3c2)nc(N)n1 [GSK2286062] | 17 |
| Cn1cc(-c2ccc3c(c2)CCN3C(=O)Cc2cccc(F)c2)c2c(N)ncnc21 [GSK2603358] | 43 |
| Cc1ccc(C(=O)N2CC[C@@H](O)C2)cc1-n1c(C)cc(OCc2ccc(F)cc2F)c(Br)c1=O | 2 |
| CN1CCN(Cc2cccc(-c3ccc4c(Nc5ccc(Oc6ccccc6)cc5)ccnc4c3)c2)CC1 [GW578342] | 0 |
| CN(C)S(=O)(=O)c1cc(-c2ccc3nccc(-c4cccc(S(N)(=O)=O)c4)c3c2)cnc1N [GSK1669921] | 44 |
| COc1cc(Nc2nccc(-c3c(-c4cccc(NC(=O)c5c(F)cccc5F)c4)nn4ncccc34)n2)cc(OC)c1OC [GSK327238] | 6 |
| COCCOCCOc1cc2ncc3c4ccc(C#N)cc4[nH]c3c2cc1OC | 0 |
| Cc1ccc(C(=O)Nc2ccc(Nc3ccnc4cc(-c5nccs5)ccc34)cc2O)cc1.Cl [GW494702] | 0 |
| CC(=O)N1CCN(c2ccc(Nc3nccc(-c4sc(C(C)C)nc4-c4cccc(NS(=O)(=O)c5cccc(Cl)c5)c4)n3)cn2)CC1 [GSK1660437] | 6 |
| COc1cccc(C(=O)Nc2cccc(Oc3ccc4nc(NC(=O)C5CC5)cn4n3)c2)c1 | 0 |
| Cc1cccc(NC(=O)Nc2ccc(Oc3ncnc4ccn(C)c34)cc2)c1 | 0 |
| Cc1ccc(S(=O)(=O)Nc2ccc(Nc3nccc(Nc4cccc5[nH]ncc45)n3)cc2)cc1 [GSK581271] | 0 |
| O=C(Nc1ccccc1F)NC1CCN(c2ccnc(Nc3ccc(F)cc3)n2)CC1 [GSK1379800] | 6 |
| Nc1n[nH]c2cnc(-c3ccccc3)cc12 [SB-642124] | 15 |
| c1ccc(-c2n[nH]cc2Nc2ccnc3ccccc23)nc1 [GW694077] | 6 |
